Compounds with a hit are over-represented: about 8% of the library has one in this group of screens.
HT1080-NT tox – kills 2HG-producing HT-1080-NT fibrosarcoma cells. HT-1080-NT fibrosarcoma viability, CellTiter-Glo ATP luminescence, 48 h. Potency, µM (doses to about 46.1 µM), hits mostly cytotoxic. 1.6% of 360,000 active;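 note: NT is the 2HG producing partner of a matched IDH1 knockdown line; nearly all actives have a fitted effect of over 55% in size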
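Viability by CellTiter-Glo luminescence after 48 h compound exposure at 37C of HT-1080-NT cells (750/well, RPMI, 5% FBS). % activity scaled between DMSO wells and medium-only wells, then curve-fitted and categorized by curve class.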
MCF10A rereplic – DNA re-replication induction in MCF 10a cells; MCF 10A DNA re-replication, Hoechst nuclear intensity, 48 h; Potency, µM (highest dose often 46.1 µM), hits mostly activators; 2.9% of 350,000 active; note: nearly all actives have a fitted effect of over 50% in size
HT1080 IDH1KD tx – kills HT-1080 cells with IDH1 knockdown; HT-1080 IDH1 knockdown viability, ATP luminescence, 48 h; AID 686971; 2% of 360,000 active; Potency, µM (doses to about 46.1 µM), hits mostly cytotoxic
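Assay cells: HT-1080 with IDH1 knockdown, 750 per well, RPMI/5% FBS. Exposure: 48 h at 37 °C following 2 h pre-incubation. Read: CellTiter-Glo luminescence; fitted concentration-response, curve class assigned.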
KB-V1 cytotox – kills drug-selected multidrug resistant KB-V1 cells | KB-V1 MDR cells viability, CellTiter-Glo, 72 h | AID 1347076 | Potency, µM (doses to about 46.1 µM), actives largely listed as cytotoxic | 3.4% of 400,000 active; note: nearly all actives have a fitted effect of over 60% in size
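Luminescent ATP read-out (CellTiter-Glo, 10 min) measures survival of drug-selected KB-V1 MDR cells after 72 h, 37 degrees C compound exposure. Medium: phenol-red-free DMEM, 10% FBS. Values from fitted concentration-response curves.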
SW480 rereplic – DNA re-replication induction in SW480 cells | SW480 DNA re-replication, Hoechst DNA content imaging, 48 h | Potency, µM (titrated, usually from 46.1 µM), hits mostly activators | 1.8% of 340,000 active | AID 624297; note: nearly all actives have a fitted effect of over 55% in size
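Image-based read-out: total Hoechst fluorescence of nuclei (405 nm excitation, 500-530 nm emission), with hits raising the fraction of high-intensity nuclei. SW480 colon cells incubated 48 hr with compounds at 37 C.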
KB-3-1 tox – kills parental KB-3-1 adenocarcinoma cells | AID 1347075 | 1.4% of 400,000 active | KB-3-1 viability, CellTiter-Glo ATP luminescence, 72 h | Potency, µM (top dose mostly 46.1 µM), usual class: cytotoxic; note: nearly all actives have a fitted effect of over 60% in size
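KB-3-1 parental drug-naive adenocarcinoma cells in DMEM/10% FBS, incubated 72 h at 37 C with pin-transferred compounds across a concentration series. Viability by CellTiter-Glo luminescence; concentration-response curves fitted after normalization.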
A number is an active result; . = inactive; ? = inconclusive; / = not tested or not shown; [ ] = dose if it differs, or a comment. Calls come from the whole dose curve; as a rule, active = well fitted curve in the direction sought with a large enough effect; inconclusive = small, poorly fitted or top-dose-only effect, or another doubt; inactive = no such curve, though single readings can be large; an effect the other way counts as inactive or inconclusive.

SMILES	HT1080-NT tox	MCF10A rereplic	HT1080 IDH1KD tx	KB-V1 cytotox	SW480 rereplic	KB-3-1 tox
CCOC(=O)c1c(-c2ccc(C)cc2)csc1NC(=O)C1CCCO1 (configuration not stated)	.	13µM	.	.	.	.
O=[N+]([O-])c1cc(-c2nc(-c3ccncc3)no2)cc([N+](=O)[O-])c1	.	.	.	.	?	.
C#CCOCCOCCOCCNc1nc(N2CCN(C(=O)CCCCCCCCCCNC(=O)Cn3cc(C[C@@H](C)O)nn3)CC2)nc(N2CCN(C(=O)CCCCCCCCCCNC(=O)[C@@H](CCSC)n3cc(CCO)nn3)CC2)n1	?	?	21µM	.	?	.
Cc1cccn2c(=O)c3cc(S(=O)(=O)c4ccccc4)c(=N)n(Cc4ccco4)c3nc12	.	.	.	?	?	.
COc1ccc(C2c3cc4c(cc3OC(N3CCOCC3)C2C)OCO4)c(OC)c1 (configuration not stated)	?	2.9µM	?	?	?	4.6µM
CN(C)c1cc[n+](Cc2c(Cl)cccc2Cl)cc1	.	?	?	.	.	7.31µM
COc1ccc(C2CC(c3ccccc3)=NN2c2ccc(Cl)c(C(=O)O)c2)cc1 (configuration not stated)	.	8.2µM	.	?	?	.
CN(C)CCCNC(=O)/C(=C\c1ccc(-c2ccc(Br)cc2)o1)NC(=O)c1ccccc1	?	?	23µM	.	.	?
CCN1C(=O)c2cccc3c(S(=O)(=O)Nc4ccncc4)ccc1c23	.	.	.	.	.	.
O=C(NCc1ccccc1)c1cc(=O)nc2sc(-c3ccccc3)nn12	.	.	.	13µM	.	?
O=C1NC(=Nc2cccnc2)S/C1=C/c1ccc(F)cc1	?	7.3µM	?	?	?	?
Cc1cccc2cc3c(N)c(C#N)sc3nc12	.	?	.	1.46µM	?	?
COC(CN1CCc2c(C)nc3c(C#N)cnn3c21)OC	.	.	.	.	.	.
CCN1CCN(S(=O)(=O)c2ccc(Cl)c(C(=O)N(C)Cc3ccc(C(C)(C)C)cc3)c2)CC1	?	.	?	.	.	?
N#Cc1c(-c2ccccc2)c(-c2ccccc2)nn(CC(=O)NNC(=O)Nc2ccccc2)c1=O	2.3µM	0.65µM	3.3µM	.	2.9µM	5.8µM
O=C(NCc1ccc(F)cc1)C1CCN(S(=O)(=O)c2ccc3c(c2)OCCCO3)CC1	.	.	.	?	.	.
COc1ccccc1CNC(=O)c1csc2c1CCCC2	.	.	.	.	.	.
COc1ccc(S(=O)(=O)N2CCC(C(=O)NCc3cccc(OC)c3)CC2)cc1	.	.	.	.	.	.
CCn1c(SCC(=O)Nc2ccc(OC)c(OC)c2)nnc1-c1cnccn1	.	.	.	.	.	.
CC1C/C(=C/c2ccccn2)C(=O)/C(=C/c2ccccn2)C1 (configuration not stated)	0.65µM	2.3µM	0.58µM	.	0.29µM	?
Cc1cccc(NC(=O)/C(C#N)=C/c2ccco2)c1	/	/	/	.	/	.
CCOC(=O)c1sc(NC(=O)c2cc3c(s2)CCC(C)C3)nc1C (configuration not stated)	.	.	.	.	.	.
COc1ccc(CC(=O)NCCS(=O)(=O)N2CCN(c3ccc(F)cc3)CC2)cc1OC	.	.	.	.	.	.
COc1nc(Nc2ccc([N+](=O)[O-])cc2)nc(NC(C)C)n1	.	.	.	12µM	.	.
Cc1ccc(O)c(CN(C)Cc2cc(C)ccc2O)c1	.	.	.	21µM	.	?
SMILES	HT1080-NT tox	MCF10A rereplic	HT1080 IDH1KD tx	KB-V1 cytotox	SW480 rereplic	KB-3-1 tox
CN1/C(=C\C=C(/C#N)C(=O)Nc2ccccc2F)C(C)(C)c2ccccc21	.	?	.	.	.	.
Cc1ccc(S(=O)(=O)N2C[C@H]3N(C(=O)OC(C)C)N(C(=O)OC(C)C)C[C@H](OC(=O)NCC4CCCCC4)[C@@]3(O)C2)cc1	20.6µM	/	?	?	/	?
O=C(Nc1cccn(Cc2c(F)cccc2Cl)c1=O)NC1CCCCC1	?	21µM	?	?	18µM	2.6µM
COc1ccc(CC(=O)O/N=C(\N)c2ccc(C)cc2)cc1	.	.	.	.	.	.
CCOc1cc(NC(=S)N2CCC(C(N)=O)CC2)c(C(=O)OC)cc1OCC	.	.	.	.	.	.
c1ccc2cc(CSCc3nc4ccccc4[nH]3)ccc2c1	.	21µM	.	?	.	.
COc1ccc(C(NC(C)=O)c2cc(Cl)c3cccnc3c2O)cc1 (configuration not stated)	?	?	12µM	.	.	?
CCOC(=O)n1c(=O)n(C)c2ccc(Cl)cc21	.	.	.	8.2µM	.	?
Cc1cccc(Nc2nc(N)nc(CN3CCN(c4ccccc4F)CC3)n2)c1	?	?	.	2.3µM	?	.
CCOC(=O)c1ccc(Oc2nc(NC(C)(C)C)nc(N(C)C)n2)cc1	?	16µM	?	.	?	.
Cc1cnn(CCC(=O)NNC(=S)NCC(C)C)c1	.	.	.	.	.	.
CCN1C(=O)C(CC(=O)Nc2ccc(F)cc2)N(Cc2cccs2)C1=S (configuration not stated)	.	.	.	.	.	.
O=C(Nc1cc(Cl)ccc1-n1cncn1)c1ccc([N+](=O)[O-])s1	.	21µM	.	?	23µM	?
C=CCOc1cccc(C2C(C(=O)c3cc4ccccc4o3)=C(O)C(=O)N2c2cc(C)on2)c1 (configuration not stated)	?	21µM	.	.	?	.
CCOC(=O)C1=NN(c2cccc(C)c2)C2(S1)SC(C(C)=O)=C(C)N2c1ccccc1 (configuration not stated)	.	.	.	.	.	.

Source: PubChem BioAssay
